DT40 TDP1 CPT: growth inhibition of DT40 Tdp1-/-;hTDP1 cells with camptothecin (screen for TDP1 inhibitors). chicken DT40 Tdp1-/-;hTDP1 cells + 20 nM CPT, ATP luminescence, 48 h. actives 12% (n = 420,000). AID 686979. Potency, µM (top dose mostly 46.2 µM), inactives show top-dose activity change, negative = growth inhibition, hits mostly inhibitors; also: % is scaled to controls: 0 for no effect and ±100 for the full control effect; nearly all actives have a fitted effect of over 55% in size
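Chicken DT40 Tdp1-/- cells stably complemented with human TDP1 were seeded at 400 cells/well in medium containing 20 nM camptothecin, exposed to pin-transferred compounds, and grown at 37 °C for at least 48 hr. Viability was read as ATP luminescence.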
DT40 TDP1 no CPT: qHTS for Inhibitors of human tyrosyl-DNA phosphodiesterase 1 (TDP1): qHTS in cells in absence of CPT. DT40 Tdp1-/- hTDP1 cells, no CPT, ATP luminescence, 48 h. Potency, µM (doses to about 46.2 µM), inactives show at the top dose activity change, negative = growth inhibition, most hits filed as inhibitors. actives 15% (n = 420,000). AID 686978, 2013; also: % is scaled to controls: 0 for no effect and ±100 for the full control effect; nearly all actives have a fitted effect of over 55% in size
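Stably hTDP1-transfected Tdp1-null chicken DT40 cells were treated with library compounds minus camptothecin and grown for at least 48 hr at 37 °C, after which cellular ATP was quantified by luminescence.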
S2 tox: cell viability loss in ATXN counter-screen | S2 cells (HEK-293 line with an ATXN2-luciferase reporter) viability, CellTiter-Fluor protease fluorescence, 24 h | Potency, µM (titrated, usually from 56.7 µM), usual class: cytotoxic | actives 0.49% (n = 400,000) | AID 651635; also: nearly all actives have a fitted effect of over 40% in size
TGFb inhibitor: TGF-b pathway inhibition | HepG2 CAGA-GFP TGF-b/SMAD3 reporter, GFP fluorescence, 18 h; TGF-beta stimulated, 500 pg/mL final | Potency, µM (doses to about 46.1 µM), for inactives: top-dose activity, negative = inhibition, actives largely listed as inhibitors | actives 1.2% (n = 410,000) | AID 588855; also: % is scaled to controls: 0 for no effect and ±100 for the full control effect; nearly all actives have a fitted effect of over 65% in size
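Inhibition of TGF-beta-driven CAGA-GFP reporter expression in HEPG2 cells is measured by cellular GFP fluorescence after 18 h stimulation with 500 pg/mL recombinant TGF-beta in 1% FBS medium at 37 degrees C.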
HepG2 viability: kills HepG2 cells in TGF-b inhibitor counter-screen; HepG2 CAGA-GFP viability, ATP luminescence, 18 h; Potency, µM (top dose mostly 46.1 µM), without a hit: at the top dose activity change, negative = cytotoxicity, most hits filed as cytotoxic; actives 0.76% (n = 410,000)
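CellTiter-Glo luminescence gave cytotoxicity after 18 hours at 37 degrees C. The cells were HepG2 CAGA-GFP in 1% FBS DMEM, stimulated with 500 pg/mL TGF-beta after compound addition. %Activity was normalised to no-cell wells (complete cell-killing) and DMSO (no toxicity), and curves were fitted and classified.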
ATXN2 expr inh: inhibitors of ATXN2 expression; HEK-293 ATXN2-luciferase reporter, luminescence, 24 h; Potency, µM (titrated, usually from 57 µM), for inactives: top-dose activity change, negative = inhibition, most hits filed as inhibitors; actives 0.72% (n = 360,000); AID 1745845; also: % is scaled to controls: 0 for no effect and ±100 for the full control effect; nearly all actives have a fitted effect of over 55% in size
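qHTS (up to 57 uM final) was run with 24 h compound exposure of reporter cells at 37 °C. Each well was multiplexed: SteadyGlo luminescence measured ATXN2-luciferase expression after a fluorogenic Gly-Phe-AFC viability readout (25 uM final).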
An asterisk follows results filed as active; i = inactive; ? = inconclusive; / = no result shown; [ ] = remark or other dose. The list is not random: actives were taken first. Their share in the collection is about 17%. Calls follow the shape of the dose curve; as a rule, active = well fitted curve in the direction sought with a large enough effect; inconclusive = small, poorly fitted or top-dose-only effect, or another doubt; inactive = no such curve, though single readings can be large; an effect the other way counts as inactive or inconclusive. Potency is read from the fitted curve at half-maximal effect.

SMILES	DT40 TDP1 CPT	DT40 TDP1 no CPT	S2 tox	TGFb inhibitor	HepG2 viability	ATXN2 expr inh
O=C(Nc1ccc(Br)cc1)c1cc(-c2ccncc2)nc2ccccc12	?	16µM*	i	?	0%	-25%
O=C(Nc1ccc(F)cc1)c1cc(S(=O)(=O)Nc2ccc(F)cc2)cs1	?	29µM*	i	?	-63%	-3%
FC(F)(F)c1ccccc1-c1nc(NC2CC2)c2ccccc2n1	-5%	-27%	/	/	/	/
Cc1nc2c(OCCN3C(=O)c4ccccc4C3=O)cccn2c1N(C)C(=O)CCC1CCCC1	4%	7%	i	0%	3%	9%
CC(C)(C)c1cc2ncnc(N3CCCCC3)c2s1	13µM*	29µM*	/	0%	-7%	-17%
CC(C)Cc1nnc(NC(=O)c2ccc(-n3cncn3)c([N+](=O)[O-])c2)s1	-20%	1%	i	-7%	-11%	/
CCOc1ccc(-c2nnc(-c3cccnc3)o2)cc1OCC	?	16µM*	i	7%	0%	2%
OCC(CO)(CO)N=Cc1cc(Br)ccc1O	-8%	0%	i	-15%	-1%	-1%
Cc1cc(N2CCOCC2)n2nc(C)c(-c3ccccc3)c2n1	-5%	?	i	12%	-2%	19%
COc1cc2[nH]c(=O)n(CCCC(=O)N(C)Cc3ccccc3)c(=O)c2cc1OC	?	-25%	?	2%	-77%	-4%
CCC1CN(C(=O)N2CCC(C(=O)N3CCN(c4cccc(C)c4C)CC3)CC2)c2ccccc2O1 (stereo unspecified)	7.3µM*	5.8µM*	/	?	-77%	/
CCOc1cc(S(=O)(=O)n2cc(-c3ccc(F)cc3)c(N)n2)cc(OCC)c1OCC	?	13µM*	i	?	-7%	-23%
CC(=O)CCC(=O)N1CCC(n2c(C3CCCO3)nc3cc(C(F)(F)F)ccc32)CC1 (stereo unspecified)	-8%[9.04 µM]	-1%	i	/	/	/
O=C(NCCc1ccccc1)c1cc2sccc2n1Cc1ccc(F)cc1	-26%	-29%	i	?	-33%	-10%
Cn1c(=O)c(C#N)c(-c2ccc(F)cc2)c2cc(C(=O)c3cc(Cl)cc(Cl)c3O)cnc21	?	?	i	18µM*	-45%	?

High-throughput results (PubChem)
